This is a sample that favours compounds with a hit; in the whole collection about 3.8% have one here.
Sfp PPTase inh = qHTS Assay for Inhibitors of Bacillus subtilis Sfp phosphopantetheinyl transferase (PPTase). Potency, µM, most hits filed as inhibitors. Biochemical Sfp PPTase activity, qHTS. 310,000 tested, 3.5% active;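 also: the enzyme is Sfp with the accession as filed and its product quenches rhodamine fluorescence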
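Fluorescence-quenching assay: 15 nM Sfp-PPTase preincubated 15 min at room temperature with compound, then 5 uM rhodamine-CoA and 12.5 uM BHQ-2-labelled YbbR peptide added. Fluorescence (ex 525/em 598 nm) read at start and after 30 min; difference gives rate.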
TrxR1 inh = qHTS Assay for Inhibitors of Mammalian Selenoprotein Thioredoxin Reductase 1 (TrxR1): qHTS. Thioredoxin reductase 1, cytoplasmic (Rattus norvegicus), O89049. recombinant rTrxR1, NADPH fluorescence consumption, selenite substrate. Potency, µM (titrated, usually from 114 µM), usual class: inhibitors. 390,000 tested, 1% active. AID 588453, 2011; also: nearly all actives have a fitted effect of over 65% in size
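Rat TrxR1 (90 nM in the dispensed reagent) was pre-reduced with 400 uM NADPH for 5 min at room temperature, then incubated with compound for 15 min. After 400 uM selenite was added, NADPH fluorescence (Ex 340/Em 450 nm) was followed for 8 min.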
TrxR1 substrate = qHTS Assay for Substrates of Mammalian Selenoprotein Thioredoxin Reductase 1 (TrxR1): qHTS. Thioredoxin reductase 1, cytoplasmic (Rattus norvegicus), O89049. purified TrxR1 substrate turnover, NADPH consumption readout. Potency, µM (top dose mostly 114 µM). 390,000 tested, 0.01% active. AID 588456, 2011; also: nearly all actives have a fitted effect of over 50% in size
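Rat TrxR1, dispensed at 90 nM, was prereduced with 400 uM NADPH (final) for 5 min at ~22 deg C, then incubated with compound 15 min before 400 uM selenite. A first-read NADPH fluorescence drop versus no-compound background flagged substrates.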
KAT2A inh = qHTS Assay for Inhibitors of GCN5L2; AID 504327, 2011; Potency, µM (series often up to 58.9 µM), actives largely listed as inhibitors; Histone acetyltransferase KAT2A (Homo sapiens), Q92830; 390,000 tested, 0.21% active; GCN5L2 HAT assay, ThioGlo1 CoA-SH fluorescence
Target sequence (Q92830 whole entry, looked up): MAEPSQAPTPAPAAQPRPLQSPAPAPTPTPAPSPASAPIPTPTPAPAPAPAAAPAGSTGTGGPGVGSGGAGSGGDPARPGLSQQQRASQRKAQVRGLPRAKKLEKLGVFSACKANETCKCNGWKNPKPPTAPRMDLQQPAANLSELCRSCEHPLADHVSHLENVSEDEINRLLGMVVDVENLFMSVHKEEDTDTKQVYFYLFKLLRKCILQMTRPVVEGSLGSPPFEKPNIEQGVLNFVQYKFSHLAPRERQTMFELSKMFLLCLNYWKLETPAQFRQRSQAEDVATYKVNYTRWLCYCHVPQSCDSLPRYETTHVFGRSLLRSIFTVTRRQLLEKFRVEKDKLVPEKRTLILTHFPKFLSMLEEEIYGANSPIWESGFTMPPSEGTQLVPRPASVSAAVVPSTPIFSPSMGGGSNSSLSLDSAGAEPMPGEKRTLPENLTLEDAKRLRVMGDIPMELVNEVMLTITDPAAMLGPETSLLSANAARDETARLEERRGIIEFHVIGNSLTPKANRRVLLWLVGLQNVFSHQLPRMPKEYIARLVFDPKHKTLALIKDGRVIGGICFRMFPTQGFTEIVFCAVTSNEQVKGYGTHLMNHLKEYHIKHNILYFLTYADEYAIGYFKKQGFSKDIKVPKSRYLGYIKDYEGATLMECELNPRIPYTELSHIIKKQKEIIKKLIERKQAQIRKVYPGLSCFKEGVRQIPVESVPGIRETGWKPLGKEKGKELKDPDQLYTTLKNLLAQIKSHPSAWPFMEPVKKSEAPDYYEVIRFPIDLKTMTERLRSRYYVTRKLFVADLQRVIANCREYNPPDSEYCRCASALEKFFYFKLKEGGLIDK
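Free CoA generated was detected with ThioGlo1 (50uM) fluorescence at Ex340nm/Em540nm, read immediately and after 20 min at room temperature. Enzyme, 20 nM in HEPES pH 7.5 buffer, saw compounds 15 min before adding 75uM H3(1-25) peptide and 70uM acetyl-CoA.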
GLS inh = qHTS for Inhibitors of Glutaminase (GLS). Glutaminase kidney isoform, mitochondrial (Homo sapiens), O94925. GLS enzymatic activity, qHTS titration. Potency, µM (doses to about 45.5 µM), usual class: inhibitors. AID 624170, 2012. 410,000 tested, 0.21% active
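hKGA; 45 mM KH2PO4 pH 8.2 + 0.02% Tween-20; cpd via pin tool; 1 mM Gln soln; GluOx/HRP/Amplex Red; RT 30 min; fluor. t0 & final.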
VDR inh = Inhibitors of the vitamin D receptor (VDR): qHTS. Vitamin D3 receptor (Homo sapiens), P11473. VDR-SRC2-3 peptide fluorescence polarization, 2 h. Potency, µM, usual class: inhibitors. 400,000 tested, 0.93% active. AID 504847, 2011
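Signal is fluorescence polarization, reporting how far test compounds block the interaction of VDR with the SRC2-3 coregulator peptide after a 2 h room-temperature incubation.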
A number is an active result; n = inactive; u = inconclusive; x = no result given; ! = repeats disagree; [ ] = dose if it differs, or a comment. Calls follow the shape of the dose curve; as a rule, active = well fitted curve in the direction sought with a large enough effect; inconclusive = small, poorly fitted or top-dose-only effect, or another doubt; inactive = no such curve, though single readings can be large; an effect the other way counts as inactive or inconclusive.

SMILES | Sfp PPTase inh | TrxR1 inh | TrxR1 substrate | KAT2A inh | GLS inh | VDR inh
COC(=O)c1c(-c2ccc(C)cc2)csc1NC(=O)C1CC=CCC1C(=O)O (stereo not drawn) | n | n | n | n | n | n
CN(C(=S)Nc1cccnc1)c1ccc(O)cc1 | u | n | n | n | n | n
COc1ccc(N(C(=O)c2ccco2)C(C(=O)NC2CCCC2)c2cccs2)cc1 (stereo not drawn) | n | n | n | n | n | n
C/C(=N\Nc1ncc(Cl)cc1Cl)c1ccc(OC(F)F)cc1 | 56.2µM | n | n | n | n | n
O=C(CCl)Nc1cc(S(=O)(=O)N2CCCCCC2)ccc1Cl | n | 7.9µM | n | n | n | n
CN(Cc1ccco1)c1ccnc(-c2cccc(C#N)c2)n1 | u | x | x | n | x | 35µM
Clc1ccc(/C=C/c2ccnc3ccccc23)cc1 | x | n | n | x | x | x
CC(C)(C)n1ncc2c(=O)n(Cc3ccccc3Br)cnc21 | x | n | n | n | u | n
COC(=O)CSC1=C(C#N)C(c2ccc(C(C)C)cc2)CC(=O)N1 (stereo not drawn) | n | n | n | n | n | n
O=C(NNc1nc2cc3c(cc2s1)OCO3)c1cccc(F)c1 | 28.2µM | n | n | n | n | n
Cc1cc(NS(=O)(=O)c2ccc(NC(=O)/C=C/c3ccccc3)cc2)nc(C)n1 | x | n | n | n | n | n
O=C(CSc1c2c(nc3cc(Cl)ccc13)CCCC2)NCCN1CCOCC1 | n | n | n | n | n | u
COc1ccc2c(c1)Cc1sc(NC(=O)c3ccccc3C)nc1-2 | x | u | n | n | n | 25µM
CCCNC(=O)OC[C@H]1O[C@H](CCO/N=C/[C@@H](OC)[C@H](C)/C=C/CC(=O)OC)C=C[C@@H]1Oc1ccc(OC)cc1 | n | x | x | n | x | x
CCN1c2ccccc2NC2N=C(OC)C(c3ccccc3)C21 (stereo not drawn) | n | 20µM | n | n | n | u
COc1ccc(NC(=O)c2cc(-c3ccc(C)o3)nc3ccccc23)cc1OC | 22.4µM | 28.2µM | n | n | n | n
COc1ccc(Cl)cc1NC(=O)c1ccc2nc(Cc3ccccc3)oc2c1 | x | n | n | n | n | n
CCOC(=O)c1cnc(SC2CC(=O)N(c3ccc(C)cc3)C2=O)nc1N (stereo not drawn) | n | n | n | x | n | n
O=C(N/N=C/C=C/c1ccco1)/C(=C/c1ccccc1)NC(=O)c1ccccc1 | 45µM | 20µM | n | n | n | u
COC(=O)[C@@H]1CC[C@H](C)[C@@H](c2ccc(C)cc2)N1C(=O)c1ccc(/C=N/O[C@@H](C)CN2CCCCc3nc(C)c(C)cc32)cc1 | 25µM | x | x | n | x | x
COC(=O)c1ccc(C2C(C#N)=C(N)Oc3cc(O)ccc32)cc1 (stereo not drawn) | n | 17.8µM | n | n | n | n
CC1=C(C#N)C(=O)N(C2CCS(=O)(=O)C2)C(=O)/C1=C\c1ccc(C)o1 (stereo not drawn) | 12.6µM | x | x | u | x | x
CC1CCN(CC(=O)c2cccs2)CC1 | n | n | n | n | n | n
COc1cccc(CNc2ccc(N3CCCCC3)cc2)c1OC | 2.8µM | u | n | n | n | n
COC(=O)N1CCC2(CCCN(c3cccc(-c4ccccc4)c3)C2)CC1 | u | x | x | n | x | u
SMILES | Sfp PPTase inh | TrxR1 inh | TrxR1 substrate | KAT2A inh | GLS inh | VDR inh
O=C(C1CCCCC1)N1C[C@@H](n2cc(C3CC3)nn2)[C@H](O)C[C@@H]1c1ccc(Cl)cc1 | x | x | x | x | n | x
Cc1ccc(-c2csc(NC(=O)Cc3ccc(F)cc3)n2)o1 | 13µM | n | n | n | u | u
c1ccc(SSc2ccccn2)nc1 | x | n[11.4 µM] | n[11.4 µM] | x | 10µM | 3.2µM
CN(C)S(=O)(=O)N(CC(=O)NCc1ccccc1)c1ccccc1 | n | n | n | n | n | n
O=c1cc(-c2ccccc2)oc2cc(O)cc(O)c12 | n | n | n | n | n | n
O=C(NCCO)c1cccc(Cl)c1 | n | n | n | n | n | n
O=C(c1cccc([N+](=O)[O-])c1)c1ccc2c(c1)OCCOCCOCCOCCO2 | n | n | n | n | n | n
COc1ccc(OC)c(C(C)NC(=S)NC2CCCCC2)c1 (stereo not drawn) | n | n | n | n | n | n
CCOc1ccc(-c2nnc(SCC(=O)Nc3cc(C)ccc3OC)o2)cc1 | x | 28.2µM | n | n | n | n
CCc1n[nH]c(=S)n1/N=C/c1cc(OC)cc([N+](=O)[O-])c1O | 22µM | n | n | u | u | n
O=C(CS(=O)(=O)c1ccccc1)Nc1nnc(Cc2ccccc2)s1 | 45µM | n | n | n | n | n
COc1cc(-c2ccc(Nc3ccccc3C(=O)O)c(OC)c2)ccc1Nc1ccccc1C(=O)O | 50µM | n | n | n | u | u
COc1cc(OC)cc(C(=O)NNc2nc3cc4c(cc3s2)OCO4)c1 | 79.4µM | n | n | n | n | n
C=C(C)C(=O)NNc1ccccc1 | n | n | n | n | n | n
COc1ccc(-c2nc3ccccc3c(=O)n2NC(=S)N(C)C)cc1 | 18µM | u | n | n | n | 35µM
CCOC(=O)c1c(C)n(-c2ccc(C)cc2)c2c(C(C(C)=O)C(=O)O)c(Br)c(O)c(O)c12 (stereo not drawn) | 0.89µM | u | n | n | n | n
CC1(C)S[C@H]2C(NC(=O)[C@@H](N)c3ccc(O)cc3)C(=O)N2[C@@H]1C(=O)O (stereo partly drawn) | n | x | x | n | 14.1µM | n
O=C(Nc1cccnc1)c1cccs1 | n | n | n | n | n | n
CC(C)(C)NC(=O)CSc1ccc(C(C)(C)C)cc1 | n | n | n | n | n | n
CC1(CCc2ccccc2)NC(=S)N(c2ccccc2)N1 (stereo not drawn) | 45µM | u | n | u | n | n
Cc1nc([N+](=O)[O-])c(C(=O)OCc2ccccc2Br)n1C | n | n | n | n | n | n
O=S(=O)(O)c1cc(O)c2ccc(Nc3ccccc3)cc2c1 | x | n[2.29 µM] | n[2.29 µM] | x | 5.01µM | n
Cc1cccc(NC(=O)CSCC(=O)N2CCN(Cc3ccc4c(c3)OCO4)CC2)c1 | x | n | n | n | n | n
O=C(CCc1ccc(S(=O)(=O)NC2CCCCC2)cc1)NCc1ccccn1 | 39.8µM | n | n | n | n | n
CCOc1ccc(CNc2ccc(N3CCCC3)cc2)cc1 | u | u | n | n | n | 4µM
